From PubChem BioAssay (NCI) come the findings set out here.

About 79,000 compounds went through this panel and 15% of them were active in at least one assay; those are over-represented in the sample as a whole. Unmarked numbers belong to inactive results. Active and inactive are the calls of the source. Cut-off read from the data, not from the text of the source: active = growth inhibition above about 70%; inactive = the rest.

A short description of the first experiment: NCI Yeast Anticancer Drug Screen. Data for the cln2 rad14 strain (AID 165).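 Note: 0% = growth equal to vehicle treated cultures.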 Conditions: S. cerevisiae cln2 rad14 strain, at 50.0 µM, hits give high values. The procedure, abridged:
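Test compounds were added to cln2 rad14 yeast cultures; inhibition of growth was then determined by comparison with vehicle treatment.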
Regarding `CCC(C)(C)c1ccc(OCCOc2ccc(C(=O)O)cc2[N+](=O)[O-])cc1`, the growth inhibition is -17.6%.
The same measure, in the same setting: the same measure for `CC(C)CN(CC(C)C)/N=C/c1cc([N+](=O)[O-])ccc1O`: -3.65%; for `COc1ccc(C=Nc2c(N)[nH]c(=S)[nH]c2=O)cc1`: 0.7%.
As to `O=C(OC1CCC(c2ccccc2)C1)c1cc([N+](=O)[O-])cc([N+](=O)[O-])c1` (stereo not given), the growth inhibition is -4.3%.
For the compound `O=C1c2ccccc2C(=O)N1Cl`, the growth inhibition was -0.05%.
On to `CCOC(=O)O/C(C)=C\c1ccccc1Cl`, for which the growth inhibition is 7.75%.
Same read-out and setting: the same measure for `CCC1(c2ccccc2)CCCC/C1=N/NC(N)=O` (stereo not given): 2.2%.
The same measure, in the same setting: the same measure for `Cc1ccc(S(=O)(=O)N/N=C/C(O)C(O)C(O)C(O)CO)cc1` (stereo not given): -34.1%; for `Cc1ccc(CO)cc1`: -5.6%; for `O=C(CN1CCCc2ccccc21)c1ccccc1`: 10.3%.
On the same count and under the same terms, the same measure for `C/C=C/C1OCC(C)([N+](=O)[O-])CO1` (stereo not given): 12.5%; for `N=C(Oc1ccccc1)c1ccccc1`: -28.7%; for `CCOC(=O)CN/N=C(\N)CSS(=O)(=O)O`: 13.3%.
`Cc1ccccc1N=CC(C=O)[N+](=O)[O-]` (stereo not given): the growth inhibition was 4.1%.
Same read-out and setting: the same measure for `CCCCCCCCCCCCCCC[N+](C)(C)C`: 99.2% (active); for `CC(=O)O[C@@H]1[C@H]2O[C@H]2[C@H]2O[C@@]2(COC(=O)c2ccccc2)[C@H]1OC(C)=O`: -6%.
As to `CSc1nnc2c3ccccc3ccn12`, the growth inhibition was -3.3%.
On to `CC(=O)c1cccc(NC(=O)C(=O)C(C(=O)NN)c2ccccc2)c1` (stereo not given), for which the growth inhibition was 4.2%.
In the case of `CN1CCCn2c(nc3ccccc3c2=O)C1`, the growth inhibition is 14.5%.
On to `O=C(O)Cc1ccc2ccccc2c1Br`, for which the growth inhibition is 22.8%.
Turning to `CCOC(=O)c1c(-c2ccc([N+](=O)[O-])cc2)c(C#N)n(-c2ccccc2)c1C`, the growth inhibition is -7.95%.
For the compound `Cc1[nH]c2c(C)ccc(C)c2c1CC(=O)O`, the growth inhibition was 17.1%.
With `CCOC(=O)c1c(O)csc1N`, the growth inhibition is -16.9%.
On to `O=CC1CCCc2ccccc21` (stereo not given), for which the growth inhibition is -5.7%.
In the case of `CN(C)Cc1cc(O)c(O)c(CN(C)C)c1`, the growth inhibition was 5.4%.
`NCCNCCCNC(=O)c1cc(-c2ccccc2)nc2ccccc12`: the growth inhibition is -11.9%.
For `O/N=C1\CC2(N3CCOCC3)CCC1(Cc1ccccc1)CC2`, the growth inhibition is 55.6%.
As for `COC(=O)c1ccc(O)c(CN(C)C)c1`, the growth inhibition is 3.4%.
Turning to `C[N+]1(C)CCCC(CN2c3ccccc3Sc3ccccc32)C1` (stereo not given), the growth inhibition is -13.4%.
In the case of `Cc1nc(/N=C(/N)N(C)C)[nH]c(=O)c1C`, the growth inhibition is 3.7%.
Same read-out and setting: with `CC(C)(CC1(C)NC(=O)NC1=O)OCc1ccccc1` (stereo not given) the figure was -24.2%; with `CCCCCCn1c(=O)cc2n(c1=O)CCC2`, 11.1%.
On the same count and under the same terms, with `CCOCC(=O)N[C@H]1CCc2cc(OC)c(OC)c(OC)c2-c2ccc(OC)c(=O)cc21` the figure was -2.6%.
`COc1ccc(C=Nc2ccc(O)cc2)cc1`: the growth inhibition was 34.1%.
Turning to `O=C(Cc1ccccc1CC(=O)Oc1ccccc1)Oc1ccccc1`, the growth inhibition was 5.2%.
As to `COC(=O)C(=O)C(C(=O)c1cccc2ccccc12)c1nc2n(c1O)C(=N)N=N2` (stereo not given), the growth inhibition was -4.9%.
Still for that read-out and setting: with `CC(=O)ON=C(C1CC1)C1CC1` the figure was 4.3%; with `O=[N+]1C=CC(=NN=c2ccn([O-])cc2)C=C1`, 14.6%.
Consider `Nc1c(Cl)cnn2nnnc12`, for which the growth inhibition was -11.9%.
Regarding `C=CCOC(=O)c1cccc(C(=O)OCC=C)c1`, the growth inhibition is 19.1%.

A short description of another experiment: NCI Yeast Anticancer Drug Screen. Data for the bub3 strain (AID 167). Conditions: S. cerevisiae bub3 mutant strain, at 50.0 µM, hits give high values. A digest of the protocol: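 Yeast carrying a defined mutation is treated with each compound, and growth is compared with that of vehicle-exposed cells to give inhibition.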
Take `CCC(C)(C)c1ccc(OCCOc2ccc(C(=O)O)cc2[N+](=O)[O-])cc1`: the growth inhibition was -6.6%.
For the compound `CC(C)CN(CC(C)C)/N=C/c1cc([N+](=O)[O-])ccc1O`, the growth inhibition is -12.9%.
In the case of `COc1ccc(C=Nc2c(N)[nH]c(=S)[nH]c2=O)cc1`, the growth inhibition is -27.8%.
As to `O=C(OC1CCC(c2ccccc2)C1)c1cc([N+](=O)[O-])cc([N+](=O)[O-])c1` (stereo not given), the growth inhibition was 44.3%.
On the same count and under the same terms, the same measure for `O=C1c2ccccc2C(=O)N1Cl`: 2.2%; for `CCOC(=O)O/C(C)=C\c1ccccc1Cl`: -5.85%.
For `CCC1(c2ccccc2)CCCC/C1=N/NC(N)=O` (stereo not given), the growth inhibition was -6.05%.
`Cc1ccc(S(=O)(=O)N/N=C/C(O)C(O)C(O)C(O)CO)cc1` (stereo not given): the growth inhibition was -8.45%.
Regarding `Cc1ccc(CO)cc1`, the growth inhibition is -2.05%.
The same measure, in the same setting: with `O=C(CN1CCCc2ccccc21)c1ccccc1` the figure was 19%; with `C/C=C/C1OCC(C)([N+](=O)[O-])CO1` (stereo not given), -1.35%; with `N=C(Oc1ccccc1)c1ccccc1`, -13.1%.
`CCOC(=O)CN/N=C(\N)CSS(=O)(=O)O`: the growth inhibition is 9.65%.
As for `Cc1ccccc1N=CC(C=O)[N+](=O)[O-]` (stereo not given), the growth inhibition was -4.7%.
Turning to `CCCCCCCCCCCCCCC[N+](C)(C)C`, the growth inhibition was 97.5% (active).
For the compound `CC(=O)O[C@@H]1[C@H]2O[C@H]2[C@H]2O[C@@]2(COC(=O)c2ccccc2)[C@H]1OC(C)=O`, the growth inhibition was 0.75%.
As for `CSc1nnc2c3ccccc3ccn12`, the growth inhibition was -14.1%.
The same measure, in the same setting: with `CC(=O)c1cccc(NC(=O)C(=O)C(C(=O)NN)c2ccccc2)c1` (stereo not given) the figure was 23%.
In the case of `CN1CCCn2c(nc3ccccc3c2=O)C1`, the growth inhibition was -0.5%.
The same measure, in the same setting: the same measure for `O=C(O)Cc1ccc2ccccc2c1Br`: -8.6%; for `CCOC(=O)c1c(-c2ccc([N+](=O)[O-])cc2)c(C#N)n(-c2ccccc2)c1C`: 45.1%; for `Cc1[nH]c2c(C)ccc(C)c2c1CC(=O)O`: -24.1%.
As to `CCOC(=O)c1c(O)csc1N`, the growth inhibition was -20.6%.
For `O=CC1CCCc2ccccc21` (stereo not given), the growth inhibition is 3.9%.
As to `CN(C)Cc1cc(O)c(O)c(CN(C)C)c1`, the growth inhibition is -40.2%.
For the compound `NCCNCCCNC(=O)c1cc(-c2ccccc2)nc2ccccc12`, the growth inhibition was 14.9%.
On to `O/N=C1\CC2(N3CCOCC3)CCC1(Cc1ccccc1)CC2`, for which the growth inhibition was 38.8%.
On to `COC(=O)c1ccc(O)c(CN(C)C)c1`, for which the growth inhibition is -15.1%.
`C[N+]1(C)CCCC(CN2c3ccccc3Sc3ccccc32)C1` (stereo not given): the growth inhibition is 5.9%.
Same read-out and setting: the same measure for `Cc1nc(/N=C(/N)N(C)C)[nH]c(=O)c1C`: 4.05%; for `CC(C)(CC1(C)NC(=O)NC1=O)OCc1ccccc1` (stereo not given): -45.8%.
As to `CCCCCCn1c(=O)cc2n(c1=O)CCC2`, the growth inhibition was 3.5%.
In the case of `CCOCC(=O)N[C@H]1CCc2cc(OC)c(OC)c(OC)c2-c2ccc(OC)c(=O)cc21`, the growth inhibition was 9.35%.
Take `COc1ccc(C=Nc2ccc(O)cc2)cc1`: the growth inhibition was -22.6%.
Regarding `O=C(Cc1ccccc1CC(=O)Oc1ccccc1)Oc1ccccc1`, the growth inhibition was 18.9%.
The same measure, in the same setting: with `COC(=O)C(=O)C(C(=O)c1cccc2ccccc12)c1nc2n(c1O)C(=N)N=N2` (stereo not given) the figure was -2.75%.
With `CC(=O)ON=C(C1CC1)C1CC1`, the growth inhibition is -13%.
Take `O=[N+]1C=CC(=NN=c2ccn([O-])cc2)C=C1`: the growth inhibition is 8%.
With `Nc1c(Cl)cnn2nnnc12`, the growth inhibition was 2.95%.
For the compound `C=CCOC(=O)c1cccc(C(=O)OCC=C)c1`, the growth inhibition was 34.5%.
